In PubChem BioAssay (NCATS) one finds Potency and activity change, negative = cytotoxicity data, which are given here for 39 compounds.

Records with an inconclusive call do not appear. Where a call stands in place of a potency, no number is given. Activity calls are given as the source filed them. Calls follow the shape of the dose curve; as a rule, active = well fitted cell-killing curve with a large enough effect; inconclusive = small, poorly fitted or top-dose-only effect, or effect the other way; inactive = flat fitted curve, though single readings scatter.
Potency is read from the fitted curve at half-maximal effect.

This assay deals with Es-2. Description: Primary qHTS to identify gynecologic anti-cancer compounds using libraries of approved drugs and bioactive compounds (AID 1345084). Also: nearly all actives have a fitted effect of over 55% in size. As to conditions: Gynecologic cancer cell panel viability, ATPlite luminescence, 48 h; series mostly up to 57.5 µM. Put shortly: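 Cell viability after 48 h drug treatment, ATPlite luminescence readout; five doses.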
On the technique in general: In qHTS, concentration-response curves come from the screen itself.
Consider `C=C1[C@@H]2CC[C@@H]3[C@@](CCC4C(C(=O)O)(C(=O)O)C[C@@H](O[C@@H]5O[C@H](CO)[C@@H](O)[C@H](O)[C@H]5OC(=O)CC(C)C)C[C@]43C)(C2)[C@H]1O` (some centres undefined), for which the Potency entry is “inactive”.
As to `N[C@@]1(C(=O)O)CC[C@H]2[C@H](C(=O)O)[C@H]21`, the Potency result is “inactive”.
For `C[C@@H]1O[C@@H](O[C@H]2[C@@H]3C=CO[C@@H](O[C@@H]4O[C@H](CO)[C@@H](O)[C@H](O)[C@H]4O)[C@@H]3[C@@]3(CO)O[C@@H]23)[C@H](OC(=O)/C=C/c2ccccc2)[C@H](O)[C@H]1O`, the Potency result was “inactive”.
As for `C[C@@H]1CC[C@]2(C(=O)O[C@@H]3O[C@H](CO)[C@@H](O)[C@H](O)[C@H]3O)CC[C@]3(C)C(=CCC4[C@@]5(C)C[C@@H](O)[C@H](O)[C@](C)(C(=O)O)C5CC[C@]43C)[C@@H]2[C@]1(C)O` (some centres undefined), the Potency entry is “inactive”.
On to `C=C1CN(Cc2ccc(C(=O)Nc3ccccc3N)cc2)C(=O)c2ccccc21`, for which the Potency was 5.01 µM (active).
As for `COc1ccc(C(=O)n2c(C)c(Cc3cccc(O[C@@H](C)C(=O)O)c3)c3cc(OC(F)(F)F)ccc32)cc1`, the Potency entry is “inactive”.
As to `Cc1ccc([N+](=O)[O-])cc1S(=O)(=O)N(C)/N=C/c1cnc2ccc(Br)cn12`, the Potency was 0.398 µM (active).
In the case of `C[C@@H]1O[C@@H](O[C@@H]2[C@@H](O)[C@H](O[C@H]3CC[C@@]4(C)C(CC[C@]5(C)C4CC=C4[C@@H]6CC(C)(C)CC[C@]6(C(=O)O[C@@H]6O[C@H](CO)[C@@H](O)[C@H](O)[C@H]6O)CC[C@]45C)C3(C)C)O[C@H](C(=O)O)[C@H]2O)[C@H](O)[C@H](O)[C@H]1O` (some centres undefined), the activity change, negative = cytotoxicity is 6.6% [at 11.6 µM] (inactive).
`CCOC(=O)C(CCc1ccccc1)NC(C)C(=O)N1C(=O)N(C)CC1C(=O)O` (centres undefined): the Potency entry was “inactive”.
On the same count and under the same terms, for `CC1=CCC2C(C)(C)CCC[C@]2(C)[C@@]12CC[C@](C)(CC(=O)O)O2` (some centres undefined) the value was “inactive”.
As to `CC1CCC2C(C)(C)[C@@H](O)CC[C@]2(C)C12Cc1c(O)cc3c(c1O2)CN(C(CCC(=O)O)C(=O)O)C3=O` (some centres undefined), the Potency result is “inactive”.
Consider `Cc1cc(NC(=O)Nc2ccc(F)c(F)c2)n(-c2ccccc2)n1`, for which the Potency entry was “inactive”.
The same measure, in the same setting: for `CC(/C=C/C1=CC2=CC(=O)C(C)(O)C(O)C2=CO1)=C\C(C)CCO` (centres undefined) the value was “inactive”; for `CO[C@H]1C[C@@H]2CC[C@@H](C)[C@@](O)(O2)C(=O)C(=O)N2CCCC[C@H]2C(=O)O[C@H]([C@H](C)C[C@@H]2CC[C@H](n3cnnn3)[C@H](OC)C2)CC(=O)[C@H](C)/C=C(\C)[C@@H](O)[C@@H](OC)C(=O)[C@H](C)C[C@H](C)/C=C/C=C/C=C/1C`, “inactive”; for `Cn1c(=O)cc(N2CCCC(N)C2)n(Cc2cc(F)ccc2C#N)c1=O` (centres undefined), “inactive”.
In the case of `CCN1CCN(Cc2ccc(NC(=O)c3ccc(C)c(/C=C/c4cnc5[nH]ccc5c4OC)c3)cc2C(F)(F)F)CC1`, the Potency is 10 µM (active).
The same measure, in the same setting: as for `COc1c(Nc2ncc(Cl)c(N[C@H]3[C@@H](C(N)=O)[C@@H]4C=C[C@H]3C4)n2)ccc2c1CC[C@@H](N1CCOCC1)CC2`, the entry is “inactive”; as for `CNC(=S)NS(=O)(=O)c1cc(CCNC(=O)c2cc(Cl)ccc2OC)ccc1OC`, “inactive”.
On to `COc1ccc(CC2NCCc3c2[nH]c2ccc(C)cc32)cc1OC` (centres undefined), for which the Potency entry is “inactive”.
Take `O=C(/C=C/c1cccc(S(=O)(=O)Nc2ccccc2)c1)NO`: the Potency is 5.01 µM (active).
The same measure, in the same setting: for `Cc1cccc(C)c1-n1c(=O)c2cnc(Nc3ccc(N4CCN(C)CC4)cc3)nc2n2c3ccccc3nc12` the value was 3.55 µM (active); for `NC1CCC(Nc2cc(-c3cccc(NCc4cccc(F)c4)n3)c(Cl)cn2)CC1` (centres undefined), 0.708 µM (active); for `C=C[C@]1(C)C[C@H](O)[C@@H]2[C@H](OC(=O)[C@@H]2C)C1/C(C)=C/O[C@@H]1O[C@H](CO)[C@@H](O)[C@H](O)[C@H]1O` (some centres undefined), “inactive”.
On to `C[C@H](NC(c1cccc(C[P+](=O)O)c1)[C@H](C)O)c1ccc(Cl)c(Cl)c1` (some centres undefined), for which the Potency result was “inactive”.
`O=C(N/N=C/c1ccc(O)c(O)c1)c1cc2ccccc2cc1O`: the Potency entry was “inactive”.
As to `CO[C@H]1C[C@@H]2CC[C@@H](C)[C@@](O)(O2)C(=O)C(=O)N2CCCC[C@H]2C(=O)O[C@H]([C@H](C)C[C@H]2CC[C@@H](OP(C)(C)=O)[C@H](OC)C2)CC(=O)[C@H](C)/C=C(\C)[C@@H](O)[C@@H](OC)C(=O)[C@H](C)C[C@H](C)/C=C/C=C/C=C/1C`, the Potency result was “inactive”.
For `CC(C)=CCC/C(C)=C/CO[C@@H]1O[C@H](CO)[C@@H](O)[C@H](O)[C@H]1O`, the Potency entry is “inactive”.
The same measure, in the same setting: for `O=C(O)CCCCCC[C@H]1C(=O)NC(=O)N1CC[C@@H](O)C1CCCCC1` the value was “inactive”; for `CCC(O)(C(=O)OCc1ccccc1NC(=O)CCC(=O)O)C(C)O` (centres undefined), “inactive”; for `COC(=O)C[C@H]1[C@]2(C)C3=C(C)[C@H](c4ccoc4)C[C@H]3O[C@@H]2[C@H](OC(C)=O)C2[C@](C)(C(=O)OC)C=CC(=O)[C@@]21C` (some centres undefined), “inactive”.
On to `C=C(C(=O)O)[C@H]1C[C@]2(C)[C@@H](O)CC[C@]23O[C@H]1C[C@@H]3C`, for which the Potency result was “inactive”.
As to `COc1c(/C=C/C(C)(C)O)ccc2c1C(=O)OCc1cc(C)cc(O)c1O2`, the Potency result is “inactive”.
Regarding `Cc1cc(C)c(CNC(=O)c2cc(-c3ccc(CN4CCOCC4)cc3)cc3c2cnn3C2CCCC2)c(=O)[nH]1`, the Potency entry is “inactive”.
Still for that read-out and setting: for `O=C(O)c1ccc(CN2CCC(CN[C@@H]3C[C@H]3c3ccccc3)CC2)cc1` the value was “inactive”.
`COc1ccc(N2CCOCC2)c2sc(NC(=O)N3CCC(C)(O)CC3)nc12`: the Potency result was “inactive”.
For the compound `CCC(COC)n1nnc2c(Nc3ccc(OC)cc3C)nc(C)cc21` (centres undefined), the Potency result was “inactive”.
Still for that read-out and setting: for `CC(=O)OC1C[C@@]2(C)[C@@H](CC[C@@H](C)[C@]23Cc2c(O)cc4c(c2O3)CNC4=O)C(C)(C)[C@@H]1O` (some centres undefined) the value was “inactive”.
As for `OC/C=C/C=C/[C@H]1Cc2cc(O)cc(O)c2O1`, the Potency result was “inactive”.
For the compound `C/C=C/C1=CC2=C(CO1)C(=O)C(C)(O)C(OC(=O)c1c(C)cc(OC)cc1O)C2` (centres undefined), the Potency result is “inactive”.
